These results are taken from PubChem BioAssay (Tox21).

Assay [1] can be described thus: Caspase-3/7 induction in HepG2 cells by small molecules, qHTS assay (AID 1346978). Also: nearly all actives have a fitted effect of over 15% in size. The method, boiled down: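 Caspase-3/7 induction was measured by Caspase-Glo 3/7 luminescence (30 min, room temperature) after a 17 hr compound exposure of wild-type HepG2 cells seeded at 2,000 per well and pre-incubated 5 hr.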
Assay [2] can be described thus: Caspase-3/7 induction in CHO-K1 cells by small molecules, qHTS cell viability counter screen (AID 1346979). Also: nearly all actives have a fitted effect of over 35% in size. Also: potency is read from the fitted curve at half-maximal effect. In outline:
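Wild-type CHO-K1 cells (1,500/well) treated with compound after 5 h plating; after 16 h at 37C, viability read as CellTiter-Fluor fluorescence following 1 h reagent incubation, in the same wells as the caspase read.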

A short description of assay [3]: Caspase-3/7 induction in CHO-K1 cells by small molecules, qHTS assay (AID 1346980). Also: nearly all actives have a fitted effect of over 15% in size. In outline:
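Luminescent Caspase-Glo 3/7 read (30min, room temperature) quantified apoptosis induction. Cells were wild-type CHO-K1, treated with compound for 17hr at 37 C and 5% CO2.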

Assay [4] in a line: Caspase-3/7 induction in HepG2 cells by small molecules, qHTS cell viability counter screen (AID 1346981). Also: series mostly up to about 92 µM; nearly all actives have a fitted effect of over 30% in size. In outline:
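Viability determined by CellTiter-Fluor fluorescence in HepG2 wells also used for the luminescent Caspase-Glo 3/7 read. Compounds were present for 16 hr at 37 C, 5% CO2 before reagent addition.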

Assay [5] addresses Nuclear receptor subfamily 1 group I member 2 (Homo sapiens) (UniProt O75469). The experiment in a line: Human pregnane X receptor (PXR) small molecule agonists, qHTS assay (AID 1346982). Also: nearly all actives have a fitted effect of over 35% in size. Also: potency is read from the fitted curve at half-maximal effect. In outline:
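Compound-induced hPXR transactivation of a CYP3A4 luciferase reporter was scored in HepG2 PXR-Luc cells over 24 hr at 37 C, 5% CO2, by luminescence.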

The target is the same in assay [6]. The experiment in a line: CYP3A4 induction through human pregnane X receptor (PXR) by small molecules, qHTS assay (AID 1346984). Also: nearly all actives have a fitted effect of over 40% in size. Also: potency is read from the fitted curve at half-maximal effect. In outline:
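Readings come from a luciferase reporter: DPX-2 cells, which are HepG2 cotransfected with PXR and a CYP3A4-promoter construct, were exposed to test compounds for 24 h at 37C before One-Glo detection.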

Assay [7] has as its target Cytochrome P450 2D6 (Homo sapiens) (UniProt P10635). The experiment in a line: Cytochrome P450 Family 2 Subfamily D Member 6 (CYP2D6) small molecule antagonists: luciferase reporter qHTS assay (AID 1671196). Also: nearly all actives have a fitted effect of over 50% in size. Also: potency is read from the fitted curve at half-maximal effect. The method, boiled down: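 Each well received CYP2D6 with its proluciferin substrate and chemical, sat 10 min, then got NADPH regeneration solution for 1 h at room temperature. Luminescence in RLU served as the activity measure.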

The target of assay [8] is Cytochrome P450 2C19 (Homo sapiens) (UniProt P33261). The experiment in a line: Cytochrome P450 Family 2 Subfamily C Member 19 (CYP2C19) small molecule antagonists: luciferase reporter qHTS assay (AID 1671197). Also: nearly all actives have a fitted effect of over 65% in size. Also: potency is read from the fitted curve at half-maximal effect. The method, boiled down: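 Relative luminescence units recorded 20 min after the detection reagent stopped a 1 h, 37C CYP2C19 reaction on proluciferin substrate, which was started by NADPH regeneration following 10 min room-temperature compound preincubation; ketoconazole positive control.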
Cytochrome P450 2C19 (Homo sapiens), sequence (P33261 whole entry, looked up): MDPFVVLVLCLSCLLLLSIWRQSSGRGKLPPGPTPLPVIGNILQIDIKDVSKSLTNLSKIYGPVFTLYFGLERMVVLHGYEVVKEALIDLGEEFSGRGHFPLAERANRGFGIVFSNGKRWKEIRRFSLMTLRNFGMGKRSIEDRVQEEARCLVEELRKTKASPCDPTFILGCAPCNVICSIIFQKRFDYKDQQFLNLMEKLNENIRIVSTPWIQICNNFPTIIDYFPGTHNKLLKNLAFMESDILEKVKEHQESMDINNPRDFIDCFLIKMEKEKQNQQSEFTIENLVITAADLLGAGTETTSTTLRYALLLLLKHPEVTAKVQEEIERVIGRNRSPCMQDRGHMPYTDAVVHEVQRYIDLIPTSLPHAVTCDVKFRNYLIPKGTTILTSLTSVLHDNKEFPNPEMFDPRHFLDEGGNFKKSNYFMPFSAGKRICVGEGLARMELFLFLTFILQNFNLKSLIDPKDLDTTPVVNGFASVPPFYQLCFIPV

Assay [9] concerns the target Cytochrome P450 2C9 (Homo sapiens) (UniProt P11712). The experiment in a line: Cytochrome P450 Family 2 Subfamily C Member 9 (CYP2C9) small molecule antagonists: luciferase reporter qHTS assay (AID 1671198). Also: nearly all actives have a fitted effect of over 50% in size. Also: potency is read from the fitted curve at half-maximal effect. The method, boiled down: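 Enzyme-substrate mix preincubated with compound 10 min at room temperature; reaction started with NADPH regeneration solution, 1 h 37C. Luminescent luciferin product read after 20 min detection reagent.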

The target of assay [10] is Cytochrome P450 1A2 (Homo sapiens) (UniProt P05177). Briefly: Cytochrome P450 Family 1 Subfamily A Member 2 (CYP1A2) small molecule antagonists: luciferase reporter qHTS assay (AID 1671199). Also: nearly all actives have a fitted effect of over 50% in size. Also: potency is read from the fitted curve at half-maximal effect. The method, boiled down: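 Enzymatic CYP1A2 assay, human, luminescent: 10 min compound–enzyme–substrate preincubation, 1 h NADPH-dependent turnover, 20 min detection step, room temperature throughout. Reduced light indicates lower CYP1A2 activity.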
Cytochrome P450 1A2 (Homo sapiens), sequence (P05177 whole entry, looked up): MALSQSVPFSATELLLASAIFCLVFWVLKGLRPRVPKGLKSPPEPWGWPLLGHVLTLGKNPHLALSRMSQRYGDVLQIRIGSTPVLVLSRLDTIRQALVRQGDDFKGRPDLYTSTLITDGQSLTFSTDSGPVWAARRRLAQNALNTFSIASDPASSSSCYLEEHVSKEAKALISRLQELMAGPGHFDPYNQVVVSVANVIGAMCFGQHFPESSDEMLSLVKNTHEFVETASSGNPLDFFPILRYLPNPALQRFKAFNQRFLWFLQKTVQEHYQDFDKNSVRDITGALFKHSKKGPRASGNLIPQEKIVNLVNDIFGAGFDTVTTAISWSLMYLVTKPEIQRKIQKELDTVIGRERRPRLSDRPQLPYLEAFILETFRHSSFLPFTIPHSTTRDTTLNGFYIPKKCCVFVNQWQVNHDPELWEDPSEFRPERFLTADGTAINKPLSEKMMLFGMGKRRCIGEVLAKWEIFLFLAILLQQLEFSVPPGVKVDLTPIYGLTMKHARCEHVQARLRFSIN

Assay [11] deals with Voltage-gated inwardly rectifying potassium channel KCNH2 (Homo sapiens) (UniProt Q12809). The experiment in a line: Human Ether-a-go-go-Related Gene (hERG) channel small molecule antagonists: fluorescence cell-based qHTS assay (AID 1671200).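 Also: hERG-expressing U2OS cells given a thallium stimulus after FluxOR II dye loading; series mostly up to about 77 µM; nearly all actives have a fitted effect of over 50% in size.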 The method, boiled down: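 hERG-U2OS cells plated overnight at 37 C, loaded with FluxOR II dye 1 h at RT in dark; after 10 min, thallium stimulus added. Fluorescence (480/540 nm) read kinetically for 2 min at 1 s intervals.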
Voltage-gated inwardly rectifying potassium channel KCNH2 (Homo sapiens), sequence (Q12809 whole entry, looked up): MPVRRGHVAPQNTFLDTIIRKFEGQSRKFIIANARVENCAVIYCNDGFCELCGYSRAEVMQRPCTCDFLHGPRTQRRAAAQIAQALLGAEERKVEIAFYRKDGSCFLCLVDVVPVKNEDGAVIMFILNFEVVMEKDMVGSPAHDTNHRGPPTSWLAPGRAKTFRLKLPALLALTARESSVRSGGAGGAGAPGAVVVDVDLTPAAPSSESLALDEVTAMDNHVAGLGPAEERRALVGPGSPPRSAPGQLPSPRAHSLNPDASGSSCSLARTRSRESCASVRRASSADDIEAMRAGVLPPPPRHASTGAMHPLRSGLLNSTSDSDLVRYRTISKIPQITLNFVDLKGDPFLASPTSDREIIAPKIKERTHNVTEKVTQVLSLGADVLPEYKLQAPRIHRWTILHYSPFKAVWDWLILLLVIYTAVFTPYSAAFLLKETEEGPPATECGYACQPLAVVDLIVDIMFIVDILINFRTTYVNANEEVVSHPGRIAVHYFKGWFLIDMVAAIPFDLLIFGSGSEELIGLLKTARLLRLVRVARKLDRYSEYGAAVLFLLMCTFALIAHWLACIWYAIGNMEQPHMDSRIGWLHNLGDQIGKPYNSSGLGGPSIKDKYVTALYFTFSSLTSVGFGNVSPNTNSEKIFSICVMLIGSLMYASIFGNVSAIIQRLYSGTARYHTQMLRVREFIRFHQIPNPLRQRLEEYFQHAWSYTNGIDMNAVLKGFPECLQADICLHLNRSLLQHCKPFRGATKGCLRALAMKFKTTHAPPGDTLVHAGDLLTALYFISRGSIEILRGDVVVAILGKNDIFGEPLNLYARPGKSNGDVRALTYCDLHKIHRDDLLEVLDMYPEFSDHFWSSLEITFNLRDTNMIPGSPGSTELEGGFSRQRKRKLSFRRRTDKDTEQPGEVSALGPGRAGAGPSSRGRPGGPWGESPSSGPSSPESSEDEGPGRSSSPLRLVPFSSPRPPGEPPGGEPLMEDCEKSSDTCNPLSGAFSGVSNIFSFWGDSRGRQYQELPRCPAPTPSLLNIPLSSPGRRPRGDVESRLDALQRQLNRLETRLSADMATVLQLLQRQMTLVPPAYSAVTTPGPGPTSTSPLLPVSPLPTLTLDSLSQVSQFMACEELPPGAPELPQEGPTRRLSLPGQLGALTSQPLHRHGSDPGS

In assay [12] the target is Cytochrome P450 3A4 (Homo sapiens) (UniProt P08684). The experiment in a line: Cytochrome P450 Family 3 Subfamily A Member 4 (CYP3A4) small molecule antagonists: luciferase reporter qHTS assay (AID 1671201). Also: nearly all actives have a fitted effect of over 50% in size. Also: potency is read from the fitted curve at half-maximal effect. In outline: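 P450-Glo CYP3A4 luminescent assay: compounds preincubated 10 min at room temperature with enzyme and proluciferin substrate, NADPH regeneration added, 1 h room-temperature reaction, stopped with luciferin detection reagent; luminescence read after 20 min. Ketoconazole positive control.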
Cytochrome P450 3A4 (Homo sapiens), sequence (P08684 whole entry, looked up): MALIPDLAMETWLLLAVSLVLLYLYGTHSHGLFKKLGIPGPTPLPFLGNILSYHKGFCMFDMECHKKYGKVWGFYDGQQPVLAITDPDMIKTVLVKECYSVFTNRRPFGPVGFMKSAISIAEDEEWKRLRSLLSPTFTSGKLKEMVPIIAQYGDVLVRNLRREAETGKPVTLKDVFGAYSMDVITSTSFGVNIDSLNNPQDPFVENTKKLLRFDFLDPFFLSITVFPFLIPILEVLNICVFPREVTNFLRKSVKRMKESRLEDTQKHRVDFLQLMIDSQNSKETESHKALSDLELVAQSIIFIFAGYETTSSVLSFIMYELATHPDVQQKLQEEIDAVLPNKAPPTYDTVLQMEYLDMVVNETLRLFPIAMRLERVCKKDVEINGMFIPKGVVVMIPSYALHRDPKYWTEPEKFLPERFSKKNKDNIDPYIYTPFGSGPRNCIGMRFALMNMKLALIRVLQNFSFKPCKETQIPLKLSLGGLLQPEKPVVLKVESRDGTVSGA

Assay [13] concerns the target Nuclear receptor subfamily 1 group I member 2 (Homo sapiens) (UniProt O75469). Briefly: Human pregnane X receptor (PXR) activation by small molecules, qHTS assay (AID 1346985). Also: nearly all actives have a fitted effect of over 40% in size. Also: potency is read from the fitted curve at half-maximal effect. The method, boiled down:
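DPX-2 cells (HepG2 co-transfected with a PXR response element and a CYP3A4-promoter luciferase construct) were seeded at 2,000 per well, rested 5 hr at 37C, then exposed to DMSO-dissolved compounds for 24 hr. Activation was read as luciferase luminescence.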

Structures are written as SMILES. Where “and” joins values, the source holds several entries; their conditions need not be identical. Equal entries are not always repeated. Records with an inconclusive call do not appear. A structure can be active in one record and inactive in another. Calls of active or inactive are those of the source. Calls follow the shape of the dose curve; as a rule, active = well fitted curve in the direction sought with a large enough effect in the repeat runs; inconclusive = weak or mixed curves; inactive = no such curve, though single readings can be large; an effect the other way counts as inactive or inconclusive.

Cytochrome P450 2D6 (Homo sapiens), sequence (P10635 whole entry, looked up): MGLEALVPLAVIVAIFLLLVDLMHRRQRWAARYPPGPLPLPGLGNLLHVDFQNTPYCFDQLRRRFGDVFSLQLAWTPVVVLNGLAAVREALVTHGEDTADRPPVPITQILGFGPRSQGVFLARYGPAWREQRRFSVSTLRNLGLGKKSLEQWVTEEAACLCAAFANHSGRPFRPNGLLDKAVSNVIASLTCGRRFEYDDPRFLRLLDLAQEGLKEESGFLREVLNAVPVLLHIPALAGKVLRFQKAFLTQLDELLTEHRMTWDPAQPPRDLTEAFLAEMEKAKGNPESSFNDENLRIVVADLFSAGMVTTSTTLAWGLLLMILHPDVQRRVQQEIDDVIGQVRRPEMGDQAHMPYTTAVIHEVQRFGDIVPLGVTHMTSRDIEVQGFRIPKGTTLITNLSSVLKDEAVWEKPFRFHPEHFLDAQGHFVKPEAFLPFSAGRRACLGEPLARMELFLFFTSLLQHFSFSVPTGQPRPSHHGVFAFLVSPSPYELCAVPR
Nuclear receptor subfamily 1 group I member 2 (Homo sapiens), sequence (O75469 whole entry, looked up): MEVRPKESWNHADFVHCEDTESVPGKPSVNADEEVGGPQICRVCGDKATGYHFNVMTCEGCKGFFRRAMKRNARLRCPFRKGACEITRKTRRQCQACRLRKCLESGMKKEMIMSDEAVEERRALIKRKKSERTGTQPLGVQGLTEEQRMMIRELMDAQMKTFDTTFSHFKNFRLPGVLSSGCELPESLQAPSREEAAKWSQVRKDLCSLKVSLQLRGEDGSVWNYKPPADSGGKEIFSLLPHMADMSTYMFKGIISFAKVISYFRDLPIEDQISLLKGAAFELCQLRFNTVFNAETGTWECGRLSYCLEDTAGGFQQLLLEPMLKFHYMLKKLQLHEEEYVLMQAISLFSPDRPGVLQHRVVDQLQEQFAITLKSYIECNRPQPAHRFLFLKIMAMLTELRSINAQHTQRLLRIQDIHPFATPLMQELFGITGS
Cytochrome P450 2C9 (Homo sapiens), sequence (P11712 whole entry, looked up): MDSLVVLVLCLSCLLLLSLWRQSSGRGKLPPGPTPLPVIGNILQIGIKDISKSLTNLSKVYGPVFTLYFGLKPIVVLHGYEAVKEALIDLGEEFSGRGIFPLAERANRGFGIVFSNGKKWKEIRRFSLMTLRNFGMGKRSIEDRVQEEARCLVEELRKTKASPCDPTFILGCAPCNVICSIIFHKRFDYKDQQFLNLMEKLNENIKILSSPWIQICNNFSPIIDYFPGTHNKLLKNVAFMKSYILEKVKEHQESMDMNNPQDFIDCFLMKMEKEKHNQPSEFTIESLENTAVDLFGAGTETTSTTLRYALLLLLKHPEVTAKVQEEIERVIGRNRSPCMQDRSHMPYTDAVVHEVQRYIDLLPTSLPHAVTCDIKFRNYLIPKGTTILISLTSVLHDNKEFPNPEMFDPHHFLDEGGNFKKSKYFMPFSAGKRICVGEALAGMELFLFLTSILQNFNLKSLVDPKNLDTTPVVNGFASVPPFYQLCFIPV

Take `C#C[C@]1(O)CC[C@H]2[C@@H]3CCc4cc(OC)ccc4[C@H]3CC[C@@]21C`: the Potency entry in assay [1], in assay [3], in assay [4], in [6], in assay [7] and in [11] was “inactive” each time. The Potency is 27.3 µM (active) and 18.8 µM (active) in assay [2]; 21.7 µM (active) and 18.8 µM (active) in assay [5]; 3.56 µM (active) and 2.19 µM (active) in [8]; 5.64 µM (active) and 6.92 µM (active) in assay [9]; 7.1 µM (active) and 9.77 µM (active) in assay [10].
With `O=C(c1ccccc1)c1ccccc1O`, the Potency entry in [1], in assay [2], in assay [3], in assay [4], in assay [5] and in [11] was “inactive” in each case. The Potency entry in [12] was “inactive”. Besides, the Potency in [7] was 40.9 µM (active); in [8] it was 3.65 µM (active) and 22.4 µM (active); in assay [9], 40.9 µM (active) and 63.3 µM (active); in assay [10], 11.5 µM (active) and 15.9 µM (active).
Consider `CCCCC(CC)COC(=O)c1ccc(N(C)C)cc1` (stereo not given), for which the Potency result in assay [1], in assay [2], in assay [3], in assay [4], in assay [6] and in [13] was “inactive” each time. For the same compound, the Potency result in assay [11] and in assay [12] was “inactive” each time. In addition, the Potency entry in assay [5] is “inactive and 54.5 µM (active)”; in assay [7] it was 30.9 µM (active); in assay [8], 40.1 µM (active) and 20 µM (active) and 6.92 µM (active); in assay [9] it was 31.9 µM (active) and 17.8 µM (active) and 15.5 µM (active); in [10], 12.7 µM (active) and 7.1 µM (active) and 4.56 µM (active).
For the compound `Cc1cccc(N(C)C(=S)Oc2ccc3ccccc3c2)c1`, the Potency result in assay [1], in assay [2], in assay [3], in [4] and in assay [7] was “inactive” in each case. Also, the Potency in assay [5] is 17.2 µM (active) and 11.9 µM (active); in assay [6] it was 5.01 µM (active); in assay [13], 8.91 µM (active); in [8], 1.26 µM (active) and 977 nM (active); in assay [9], 8.94 µM (active) and 6.92 µM (active); in assay [10], 10 µM (active) and 9.77 µM (active).
For the compound `CC(=O)c1ccccn1`, the Potency entry in assay [1], in [2], in [3], in assay [4], in assay [5] and in assay [7] was “inactive” each time. Further, the Potency entry in assay [9], in assay [11] and in [12] was “inactive” in each case. For the same compound, the Potency in assay [8] was 20.2 µM (active) and inactive; in assay [10], 64 µM (active) and inactive.
For the compound `S=C(NC1CCCCC1)NC1CCCCC1`, the Potency result in assay [1], in [3], in assay [4] and in assay [11] was “inactive” throughout. The Potency in assay [2] is 60 µM (active) and 43.3 µM (active); in assay [5], 26.8 µM (active) and 19.3 µM (active); in assay [7], 31.1 µM (active) and 22.4 µM (active); in assay [8], 7.81 µM (active) and 8.94 µM (active); in assay [9] it was 12.4 µM (active) and 35.6 µM (active); in assay [10] it was 78.1 µM (active) and inactive. Further, the Potency in assay [12] is 17.5 µM (active) and 28.3 µM (active).
Turning to `CC(C)(C)NC(=O)[C@H]1CC[C@H]2[C@@H]3CC[C@H]4NC(=O)C=C[C@]4(C)[C@H]3CC[C@]12C`, the Potency result in assay [1], in [2], in [3], in assay [4], in assay [6] and in assay [13] was “inactive” each time. The Potency result in assay [7], in assay [10], in assay [11] and in assay [12] was “inactive” each time. Further, in assay [5], the Potency was 48.6 µM (active).
As to `Cc1c(C(N)=O)cc([N+](=O)[O-])cc1[N+](=O)[O-]`, the Potency result in assay [1], in assay [2], in assay [3], in [4], in assay [5] and in assay [6] was “inactive” each time. The Potency entry in assay [13], in assay [7], in assay [8], in assay [9], in assay [10] and in assay [11] was “inactive” throughout. For the same compound, the Potency entry in assay [12] is “inactive”.
Turning to `C=C(C)C(=O)OCCOC(=O)C(=C)C`, the Potency result in [1], in assay [2], in [3], in assay [4], in assay [5] and in assay [7] was “inactive” each time. Besides, the Potency entry in assay [8], in [9], in assay [11] and in assay [12] was “inactive” throughout. Also, the Potency result in [10] is “inactive and 35.6 µM (active)”.
With `Nc1ccc(S(=O)(=O)Nc2cnc3ccccc3n2)cc1`, the Potency result in [1], in assay [2], in [3], in [4], in assay [5] and in [6] was “inactive” in each case. Besides, the Potency result in assay [13], in [7], in assay [11] and in [12] was “inactive” throughout. Further, the Potency in [8] was 39.9 µM (active); in [9] it was 11.2 µM (active) and 15.5 µM (active).
Take `CCC(C)(O)CCCC(C)C` (stereo not given): the Potency result in assay [1], in assay [2], in assay [3], in [4], in assay [5] and in assay [7] was “inactive” each time. In addition, the Potency entry in assay [8], in [9], in [10], in assay [11] and in assay [12] was “inactive” in each case.
In the case of `C[C@]12CC[C@H]3[C@@H](CCC4=CC(=O)CC[C@@]43C)[C@@H]1CC[C@@H]2C(=O)CO`, the Potency result in [1], in [2], in [3], in assay [4], in [6] and in assay [13] was “inactive” in each case. Besides, the Potency entry in assay [7], in assay [11] and in assay [12] was “inactive” throughout. The Potency was 21.7 µM (active) and inactive in assay [5]; 7.1 µM (active) and 8.71 µM (active) in assay [8]; 39.9 µM (active) and 27.5 µM (active) in assay [9].
For `Cc1cccc([N+](=O)[O-])c1C`, the Potency result in assay [1], in [2], in assay [3], in [4], in [5] and in assay [7] was “inactive” each time. In addition, the Potency entry in assay [8], in assay [9], in assay [10], in assay [11] and in assay [12] was “inactive” in each case.
Turning to `C/C=C/C(=O)O`, the Potency result in assay [1], in assay [2], in assay [3], in assay [4], in assay [5] and in assay [7] was “inactive” throughout. Also, the Potency result in assay [8], in assay [9], in [10], in assay [11] and in assay [12] was “inactive” each time.
